Hits are enriched below; roughly 13% of the tested compounds scored in any of these assays.
FMDV inh – blocks foot and mouth disease virus; FMDV antiviral cell-based qHTS; Potency, µM (top dose mostly 57.9 µM), for the others: at the highest dose activity change, negative = inhibition, usual class: inhibitors; actives 1.2% (n = 410,000); AID 1159524; calls by dose curve; tested in HEK293T cells; also: read-out not given here; potency is read from the fitted curve at half-maximal effect; % is scaled to controls: 0 for no effect and ±100 for the full control effect; nearly all actives have a fitted effect of over 45% in size
Lassa entry inh – inhibitors of Lassa virus binding or cell entry; Potency, µM (top dose mostly 37.9 µM), inactives show at the highest dose activity change, negative = inhibition, hits mostly inhibitors; Lassa virus pseudotype entry inhibition, cell reporter; actives 1.2% (n = 300,000); AID 540256; calls by dose curve; tested in HEK293 cells; also: potency is read from the fitted curve at half-maximal effect; % is scaled to controls: 0 for no effect and ±100 for the full control effect; nearly all actives have a fitted effect of over 50% in size
Shiga toxin inh – blocks Shiga toxin action in Vero cells; Vero cells, Shiga toxin protein synthesis inhibition reporter; inhibition, % at 38.7 µM; actives 9.2% (n = 290,000); AID 2315; in the data active = inhibition mostly above about 28%, no sharp cut-off; inactive = mostly below about 43%; also: 0% is about no effect
MARV entry inh – blocks Marburg virus binding to or entry into cells; Marburg virus pseudotyped entry inhibition, cell reporter; Potency, µM (titrated, usually from 37.8 µM), for the others: top-dose activity change, negative = inhibition, actives largely listed as inhibitors; actives 1.8% (n = 300,000); calls by dose curve; tested in HEK293 cells; also: potency is read from the fitted curve at half-maximal effect; % is scaled to controls: 0 for no effect and ±100 for the full control effect
CHX counter – counter-screen for Shiga toxin inhibitors: cycloheximide protein synthesis inhibition | cell reporter, cycloheximide protein synthesis inhibition counterscreen | max response, % | actives 12% (n = 300,000); in the data active = max response mostly above about 13%, no sharp cut-off; inactive = mostly below about 14%; also: read at 38.3 µM for the half of the compounds with a filed dose; 0% is about no effect
HCV inh – blocks hepatitis C virus; Huh7.5.1 HCVcc-Cre infection, luciferase reporter, 44 h; Potency, µM (titrated, usually from 41.8 µM), inactives show at the highest dose activity change, negative = inhibition, hits mostly inhibitors; actives 3.4% (n = 340,000); active = well fitted inhibition curve with a large enough effect; inconclusive = small, poorly fitted or top-dose-only effect, or another doubt; inactive = no such curve, though single readings can be large or run the other way; also: potency is read from the fitted curve at half-maximal effect; % is scaled to controls: 0 for no effect and ±100 for the full control effect
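A cell-based infection assay in which seeded cells (1,000 per well) receive test compound after 4 h, are inoculated with HCVcc-Cre at approximately 0.5 moi, and are incubated 44 h before luminescence detection.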
Starred values were filed as active, the others as inactive; ? = inconclusive; . = no result shown; [ ] = another dose, or the depositor's remark.

SMILES | FMDV inh | Lassa entry inh | Shiga toxin inh | MARV entry inh | CHX counter | HCV inh
Cc1ccc(NC(=O)CSc2nccn2C)cc1F | 27% | 4%[46.1 µM] | -14 | ? | 9 | 4%
COc1ccccc1NC(=O)c1ccc(Br)o1 | 5% | -1% | 31 | -2% | 14* | ?
Cc1nn(C(C)(C)C)c(OC(=O)c2ccc3c(c2)OCO3)c1Sc1ccccc1 | ? | ? | -20 | ? | -3 | -20%
C/C(=C\C(=O)c1ccc(Br)cc1)NNC(=O)c1ccc(O)cc1 | 1% | . | 50* | . | 27* | -21%
Clc1ccc(SCc2cn3ccsc3n2)cc1 | 4% | ? | 70 | ? | 51* | -28%
NC[C@H](Cc1ccccc1)NCCCCC1CCCCC1 | -16% | . | . | . | . | ?
CCN(CC)c1ccc2cc(/C(N)=N/NC(=O)c3cccs3)c(=O)oc2c1 | . | . | 9 | . | 14 | .
CCOc1ccc(C(=O)N[C@H](C(=O)Nc2ccc(OC)c(S(=O)(=O)N3CCOCC3)c2)C(C)C)cc1 | -1% | . | -2 | . | -1 | -19%
COc1cc(OC)cc(C(=O)O/N=C(\N)c2ccccn2)c1 | -1% | . | 116* | . | 51* | ?
O=C(N/N=C/c1c[nH]c2ccccc12)c1ccc(Br)cc1 | 11% | -23%[46.1 µM] | 54* | ? | 32* | 29%
Cc1cc(-c2ccc(C)c(S(=O)(=O)NCCc3ccccc3)c2)on1 | 63% | -16%[46.1 µM] | . | . | . | .
C#CC[N+]1(CC#Cc2ccccc2)CCOCC1 | -5% | 25% | 26 | -1% | 16* | 21%
COc1ccc(N2CCN(C(=O)c3ccc(Cn4c(=S)[nH]c5ccc(N6CCOCC6)cc5c4=O)cc3)CC2)cc1 | 51% | 14% | 87* | 12%[46.1 µM] | 40* | ?
CCOc1ccccc1C(=O)OCC(=O)Nc1cccc(S(=O)(=O)N2CCCC2)c1 | ? | . | . | . | . | 5%
O=C(NCCc1cccs1)c1cccs1 | 62% | 12% | 91* | -17%[46.1 µM] | 50* | 21%
CNC(=S)N(Cc1ccc(OC)cc1)Cc1cc2cc(C)ccc2[nH]c1=O | 3% | 18% | -7 | 20%[46.1 µM] | -4 | 6%
COc1ccc(Cl)cc1NC(=O)Nc1cn(C)nc1C | 14% | 21% | -11 | -30%[14.2 µM] | -2 | -78%
CCCCN(C)S(=O)(=O)c1ccc(C(=O)N(CCN(C)C)c2nc3ccc(C)cc3s2)cc1 | 5% | . | 44* | . | 20* | 14%
CC(C)=C1SC(N2CCN(c3cccc(Cl)c3)CC2)=NC1=O | -16% | 6% | 2 | 0% | 0 | ?
Cn1c(NCc2ccco2)nc2c1c(=O)n(Cc1ccc(Cl)c(Cl)c1)c(=O)n2C | 32µM* | -23% | -20 | -24%[46.1 µM] | -5 | 15%
CC(=O)c1ccc(-n2c(CCC(=O)O)ccc2-c2cccs2)cc1 | -7% | 22%[46.1 µM] | 17 | 9%[46.1 µM] | 18 | 18%
C/C(=N\NC(=O)C(N)=O)c1ccc(NC(=O)c2cccs2)cc1 | 52% | 10% | 69* | -5%[46.1 µM] | 33* | -10%
CN(C)S(=O)(=O)c1ccc(N2CCCC2)c(C(=O)Nc2nc(-c3ccc(F)cc3)cs2)c1 | -2% | 5% | -8 | ? | -1 | 7%
O=c1cnc2ccccc2n1Cc1ccc(Br)cc1 | 11% | 18% | 56* | 4%[46.1 µM] | 18* | ?
COc1cccc(-n2c(/C=C/c3ccc(O)c(O)c3)nc3ccccc3c2=O)c1 | -19% | ? | 24 | ? | 2 | -19%
SMILES | FMDV inh | Lassa entry inh | Shiga toxin inh | MARV entry inh | CHX counter | HCV inh
CCC1(CC)NC(=O)N(CC(=O)OCc2nc3cc(C(=O)OC)ccc3c(=O)[nH]2)C1=O | -21% | -1% | . | ? | . | -3%
Cc1cc(COc2ccccc2OCCN2CCN(C)CC2)no1 | 6% | 17% | -9 | 6% | -2 | 17%
Cc1csc(=O)n1CC(=O)OCc1cccc2ccccc12 | 60% | 27% | 79* | 14% | 45* | 1%
COC1=C(N)C(=O)c2nc(-c3nc(C(=O)O)c(C)c(-c4ccc(OC)c(OC)c4O)c3N)ccc2C1=O | 4µM* | 0.082µM* | -13 | 0.058µM* | -4 | 0.32µM*
CCOC(=O)C1CCN(C(=O)c2ccc(OC3CCN(C(=O)COC)CC3)cc2)CC1 | 2% | . | 28 | . | 11* | 8%
C=Cc1c(C)/c2[n-]/c1=C\c1[n-]c(c(CC)c1C)/C=c1\[n-]c3c(c1C)C(=O)C(C(=O)[O-])C=3c1[n-]c(c(C)c1CCC(=O)[O-])\C=2.[Cu].[Na+].[Na+] (centres undefined) | . | ? | . | 31µM* | . | .
CCCNC(=S)Nc1cccc(C(F)(F)F)c1 | 2% | -5% | -7 | -3% | 0 | -21%
O=C(NC1CCCCCC1)c1nnc(Cc2ccc(Cl)cc2)o1 | -10% | ? | -13 | 18% | -3 | 4%

Screens as filed in PubChem BioAssay.
